# A selection: hits, their analogues and other compounds. The true share with any hit is near 18%.
# LDHA inh: qHTS assay for inhibitors of human lactate dehydrogenase. purified LDHA, NADH/diaphorase-resazurin fluorescence; active compounds read low. L-lactate dehydrogenase A chain (Homo sapiens), P00338. 480,000 compounds, 0.15% hits. activity change, % (values are at about 110 or 230 µM); in the data active = activity change below about -30%; inconclusive = mostly about -25% to -30%;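 also: plate controls were DMSO wells for no effect and wells without enzyme for full effect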
#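 Human LDH5 (2 nM) was incubated with 0.06 mM NADH and 0.2 mM pyruvate for 5 min at room temperature in Tris pH 7.4. Remaining NADH was coupled through diaphorase/resazurin, and resorufin fluorescence was read at 0 and 20 min.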
# TDP1 cell noCPT: qHTS for Inhibitors of human tyrosyl-DNA phosphodiesterase 1 (TDP1): qHTS in cells in absence of CPT | DT40 Tdp1-/- hTDP1 cells, no CPT, ATP luminescence, 48 h | Potency, µM (top dose mostly 46.2 µM), inactives show at the highest dose activity change, negative = growth inhibition, usual class: inhibitors | 420,000 compounds, 15% hits | AID 686978, 2013; also: potency is read from the fitted curve at half-maximal effect; nearly all actives have a fitted effect of over 55% in size
#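 No-CPT arm: Tdp1-/-;hTDP1 DT40 cells (400/well) plus compounds, incubated ≥48 hr at 37 °C. Readout CellTiter-Glo luminescence.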
# TDP1 cell CPT: qHTS for Inhibitors of human tyrosyl-DNA phosphodiesterase 1 (TDP1): qHTS in cells in presence of CPT; chicken DT40 Tdp1-/-;hTDP1 cells + 20 nM CPT, ATP luminescence, 48 h; Potency, µM (top dose mostly 46.2 µM), for the others: at the highest dose activity change, negative = growth inhibition, hits mostly inhibitors; 420,000 compounds, 12% hits; AID 686979, 2013; also: potency is read from the fitted curve at half-maximal effect; nearly all actives have a fitted effect of over 55% in size
#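 Chicken DT40 Tdp1-/- cells complemented with human TDP1, 400 cells/well, exposed to compounds plus 20 nM camptothecin for at least 48 h at 37 C; viability read as ATP content by CellTiter-Glo luminescence.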
# RORg inh: qHTS for inhibitors of ROR gamma transcriptional activity. 310,000 compounds, 5.4% hits. AID 2551, 2010. Potency, µM (highest dose often 53.6 µM), for inactives: at the top dose activity change, negative = inhibition, actives largely listed as inhibitors. Drosophila S2 Gal4-RORgamma UAS-luciferase reporter, 20 h. Nuclear receptor ROR-gamma (Mus musculus), P51450; also: potency is read from the fitted curve at half-maximal effect; nearly all actives have a fitted effect of over 60% in size
# Target sequence (P51450 whole entry, looked up, the tested form may be a part): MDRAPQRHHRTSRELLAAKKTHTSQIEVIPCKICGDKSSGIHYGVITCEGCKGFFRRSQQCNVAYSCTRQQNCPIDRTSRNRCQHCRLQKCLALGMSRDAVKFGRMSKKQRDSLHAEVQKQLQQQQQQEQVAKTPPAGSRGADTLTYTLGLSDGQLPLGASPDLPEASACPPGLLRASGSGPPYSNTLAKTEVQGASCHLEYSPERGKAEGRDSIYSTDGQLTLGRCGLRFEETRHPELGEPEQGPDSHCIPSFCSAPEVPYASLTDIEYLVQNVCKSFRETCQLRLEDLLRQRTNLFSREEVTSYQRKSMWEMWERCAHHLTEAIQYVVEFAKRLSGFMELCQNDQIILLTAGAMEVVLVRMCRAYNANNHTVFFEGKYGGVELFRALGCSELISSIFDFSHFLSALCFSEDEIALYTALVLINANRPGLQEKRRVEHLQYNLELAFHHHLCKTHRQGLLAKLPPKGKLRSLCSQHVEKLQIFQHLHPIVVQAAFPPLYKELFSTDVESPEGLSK
#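 Luciferase reporter read in Schneider cells carrying Gal4-RORγ (mouse) and UAS-Photinus luciferase; cells given compound 1 h before 700 uM copper sulfate induction, then incubated 20 h at ambient temperature.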
# VP16 counter: VP16 counterscreen qHTS for inhibitors of ROR gamma transcriptional activity; Drosophila S2 Gal4-VP16 UAS-luciferase, luminescence, 20 h; Potency, µM (series often up to 53.6 µM), for the others: top-dose activity, negative = inhibition, usual class: inhibitors; 310,000 compounds, 3.5% hits;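 also: Gal4-VP16 expression switched on by copper sulfate through the metallothionein promoter; potency is read from the fitted curve at half-maximal effect; nearly all actives have a fitted effect of over 50% in size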
# IL-1B inflam inh: qHTS for Inhibitors of Inflammasome Signaling: IL-1-beta AlphaLISA Primary Screen | THP-1 LPS/ATP IL-1B secretion, AlphaLISA, 16 h; active compounds read low | activity change, % at 57.5 µM | 360,000 compounds, 4.7% hits | AID 743279, 2014; in the data active = activity change below about -50%; inconclusive = mostly about -30% to -49%
#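 THP-1 cells pretreated 1 hr with compounds (up to 57.5 uM final), then stimulated with LPS (250 ng/mL final) plus ATP (1.25 mM final); secreted IL-1B measured by AlphaLISA after 16 hr, decreased signal indicating inhibition.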
# Active calls of the source: *; ? = inconclusive; . = no result given; ! = a repeat was not active; [ ] = dose if it differs, or a comment. Unless noted, calls follow the shape of the dose curve; as a rule, active = well fitted curve in the direction sought with a large enough effect; inconclusive = small, poorly fitted or top-dose-only effect, or another doubt; inactive = no such curve, though single readings can be large; an effect the other way counts as inactive or inconclusive. Unless noted, % is scaled to controls: 0 for no effect and ±100 for the full control effect.
SMILES,LDHA inh,TDP1 cell noCPT,TDP1 cell CPT,RORg inh,VP16 counter,IL-1B inflam inh
Clc1ccc(CN2C3=NCCCN3c3ccccc32)c(Cl)c1,-3,?,?,-3%,-4%,-73*
C/C(=N\O)C1CCCCCCCCCCC1,20,.,.,.,.,.
Cc1cccc(/C=N/NC(=O)c2ccc(F)cc2)n1,0,?,?,7.1µM*,?,43
O=C(Nc1ccc(S(=O)(=O)N2CCc3ccccc32)cc1)c1ccc2c(c1)OCO2,-9,?,?,?,1%[0.365 µM],?
CC(=O)c1c(C)[nH]c(C(=O)CSc2nnc(C3CC3)o2)c1C,1,.,.,.,.,.
Cc1ccc(NC(=O)C2CCCC2)cc1,1,.,.,.,.,.
O=C(OCc1nc2ccccc2s1)C1=NN(C2CCS(=O)(=O)C2)C(=O)CC1 (stereo unspecified),-1,.,.,.,.,.
Cc1cc(C)nc(Nc2nc(C(N)Cc3ccc(Cl)cc3)cs2)n1 (stereo unspecified),-9,18µM*,18µM*,.,.,?
CN(C)c1ncc2ncc(=O)n(Cc3ccc(F)cc3)c2n1,.,21µM*,10µM*,5%,-21%,.
NC(=O)c1ccccc1NC(=O)CCc1ccccc1,-2,?,?,20%,10%,-4
Nc1[nH]c(C(=O)c2ccccc2)c(-c2ccc(Cl)c(F)c2)c1C(=O)NCCc1c[nH]c2ccccc12,1,?,?,.,.,-9
O=C(OC(C(=O)c1c[nH]c2ccccc12)c1ccccc1)c1cnccn1 (stereo unspecified),2,-13%,-24%,0%,-11%,-3
COc1cc(OC)nc(-n2ncc(Br)c(Br)c2=O)n1,0,0.82µM*,0.65µM*,2.2µM*,4.5µM*,-96*
CC(=O)CCSc1ncnc2sc(-c3ccccc3)cc12,-1,?,?,-4%,6%,-91*
COc1ccc(CCNc2nc(-c3ccco3)cc(C(F)(F)F)n2)cc1OC,-2,?,?,29%,-1%,-8
COc1ccc(NC(=O)C(NC(=O)Cc2cccs2)c2ccc(OC)cc2)cc1 (stereo unspecified),-2,2%,-8%,.,.,.
CCc1ccc2oc(C(=O)N3CCN(c4ccc(OC)cc4)CC3)cc(=O)c2c1,-6,?,11%,0%,-2%,-84*
Fc1ccc(C2c3cccn3CCN2C(=S)Nc2cccc(F)c2)cc1 (stereo unspecified),-3,?,-11%,10µM*,-66%,-9
Cc1ccc(O)c(Nc2c3ccccc3nc3ccccc23)c1,3,?,16µM*,-32%,?,-95*
CCOC(=O)[C@]12CCC=C1N(Cc1cccc3ccccc13)C(=O)[C@H](CC(=O)NCc1ccc(C)o1)C2,6,23µM*,16µM*,.,.,0
CSc1nc2c(c(=O)n(Cc3ccccc3)c(=O)n2C)n1Cc1ccccc1,-9,.,.,.,.,.
CNCCNS(=O)(=O)c1cccc2cnccc12,.,?,18µM*,.,.,.
COc1ccc(/C=C2\SC(=S)N(CCCC(=O)NNC(=O)c3ccccc3O)C2=O)cc1,-8,8.2µM*,?,0.71µM*,1.6µM*,69
Cc1cc(=O)n2c3ccccc3n(CC(O)CN3CCN(c4ccccc4)CC3)c2c1C#N (stereo unspecified),5,.,.,.,.,.
O=C(NC1=NCCS1)c1ccccc1Cl,0,7%,0%,-1%,2%,20
SMILES,LDHA inh,TDP1 cell noCPT,TDP1 cell CPT,RORg inh,VP16 counter,IL-1B inflam inh
FC(F)(F)c1cc(-c2ccco2)nc(N2CCN(c3ccccc3)CC2)n1,0,-13%,-22%,-22%,-1%,32
CC(=O)Nc1ccc(SCC(=O)N(C)CC(=O)Nc2ccccc2Cl)cc1,-3,?,-21%,.,.,3
COc1cc(C(=O)OCc2ccc(Br)cc2)cc(OC)c1OC,11,.,.,.,.,.
Cc1ccc2[nH]c(C)cc(=O)c2c1,.,.,.,-17%[96.6 µM],-7%[96.6 µM],.
O=C(c1ccc2c(=O)n3c(nc2c1)CCCCC3)N1CCCCC1,-13,9%,-29%,2%,-1%,47
CCCNC(=S)Nc1ccc(Cl)cc1C,-7,-12%,-2%,7.1µM*,?,3
O=C(Nc1cccc(F)c1)Nc1c(NC2CCCC2)c2ccccc2oc1=O,8,.,.,.,.,.
Cc1cc2c(cc1C)N[C@]1(C[C@H]3CCCC(=O)N4CC[C@@H](C1)[C@@H]34)C(=NC(C)(C)CC(C)(C)C)N2,8,11µM*,18µM*,.,.,41
COc1ccc(-c2csc(NC(=O)COc3ccc(N(C)S(=O)(=O)c4ccc(C)cc4)cc3)n2)cc1,-1,6.5µM*,5.2µM*,33%,-3%,6
CC1NC(=O)NC1CCCCCC(=O)NCCc1ccccc1 (stereo unspecified),3,-9%,-7%,-9%,5%,-96*
CCN(CC)CCNC(=O)CCc1c(C)nc2c(c1C)c(=O)n(C)c(=O)n2C,7,.,.,.,.,.
COc1ccccc1-n1c(=O)c2c3c(sc2n2c(=S)[nH]nc12)CCC3,-3,-20%,-15%,13µM*,-30%,4
Cc1ccc(C(=O)NC(Nc2ccccc2F)C(=O)c2ccccc2)cc1 (stereo unspecified),0,.,.,.,.,.
Cc1c(C(=O)Nc2ccc(F)cc2)c2ccccn2c1CCc1ccncc1,-6,?,?,10%,?,-52*
COc1ccccc1CC1(C)C(=O)Nc2ccc(S(=O)(=O)NC3CCCCC3)cc21 (stereo unspecified),0,?,21µM*,.,.,-5

# Source: PubChem BioAssay
